# Source: PubChem
# ALR H2O2 inh: inhibitors of human sulfhydryl oxidase ALR; P55789; purified ALR, DTT oxidation, H2O2 HRP-luminol luminescence; inhibition, % (no concentration beside the values); actives 3.8% (n = 290,000); AID 485317;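 active means mean replicate inhibition above about 79%, with every replicate also reaching it, limit read from the data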
# PDI turbidity: inhibitors of human protein disulfide isomerase; P07237; PDI insulin aggregation turbidity, A650, 90 min; inhibition, % at 10 µM; actives 0.052% (n = 350,000); AID 588391;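 active means mean inhibition across replicates of 30% or more, whatever share of single replicates reach that level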
# PglD inh: PglD (C. jejuni) enzyme inhibition; purified PglD enzyme, DTNB colorimetric CoA detection; inhibition, % at 12.5 µM; actives 0.098% (n = 360,000); AID 602405; in the data active means inhibition above about 16%, passing the limit was not always enough
# ARNT TACC3 PPI: disrupts binding between human ARNT and TACC3; Q9Y6A5; AlphaScreen His-ARNT PAS-B/GST-TACC3 binding, luminescence; TACC3 fragment carries E629A point mutation; inhibition, % at 9.99 µM; actives 0.66% (n = 390,000); AID 623870;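 active means mean inhibition of replicates at least 50% and at least half of replicates each reaching 50%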;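 further: 0% = complete ARNT plus TACC3 wells and 100% = ARNT alone without TACC3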
# ERp5 block: inhibitors of human ERp5 | actives 0.05% (n = 350,000) | ERp5 insulin aggregation, absorbance 650 nm, 90 min | inhibition, % at 9.99 µM;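 active means mean replicate inhibition above about 25%, with every replicate also reaching it, limit read from the data, passing the limit was not always enough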
# CendR NRP1 mod: alters CendR peptide binding to human NRP-1 | FAM-RPARPAR peptide binding to NRP-1, fluorescence polarization | AID 602438 | inhibition, % at 25 µM | O14786 | actives 0.85% (n = 360,000);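 active means inhibition or corrected inhibition above about 18%, plus a signal ratio from 0.5 to 1.5, limit read from the data, passing the limit was not always enough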
# Numbers without * were called inactive; . = no result given. The sample as a whole holds a higher share of hits than the screen did.
SMILES,ALR H2O2 inh,PDI turbidity,PglD inh,ARNT TACC3 PPI,ERp5 block,CendR NRP1 mod
NS(=O)(=O)c1ccc(CCNC(=O)c2ccc3c(c2)N(Cc2ccccc2)CCS3)cc1,18,-4,2,-25,5,10
CCN(CCCNC(=O)COc1cc(=O)n(C)c2ccccc12)c1cccc(C)c1,98*,-6,-2,4,.,0
COc1ccc(CCNC(=O)CSc2c[nH]c3ccccc23)cc1OC,97*,.,-4,5,-8,-6
Cc1ccc(/C=C2\SC(=S)N(CCCC(=O)Nc3ccccc3C(=O)O)C2=O)cc1,-1,9,-3,1,4,-73
COc1ccc2c3c(n(C)c2c1)[C@@H](CO)N(C(=O)CC1CC1)CC31CCN(Cc2ccncc2)CC1,.,.,.,.,-3,.
CC(C)=C(NC(=O)c1ccccc1)C(=O)N/N=C/c1ccc(O)cc1,99*,2,-2,0,.,-29
C[C@H](CO)N1C[C@H](C)[C@H](CN(C)C)Oc2ccc(NC(=O)CCN3CCOCC3)cc2C1=O,.,.,11,-3,-5,.
C=CCn1c(SCC(N)=O)nnc1-c1cc(Br)ccc1O,97*,-5,5,0,5,-7
COc1ccc(C(=O)Nc2ccc3c(c2)C(=O)N(C)C[C@@H](OC)[C@@H](C)CN[C@@H](C)CO3)cc1,.,.,2,4,4,.
O=C(C[C@H]1CC[C@H](NC(=O)C2CCOCC2)[C@H](CO)O1)NCC1CCCCC1,.,.,-1,-3,2,.
Cc1cc(C)c(C(=O)Nc2ccc(S(=O)(=O)Nc3onc(C)c3C)cc2)c(C)c1,.,0,2,-1,0,-4
Cc1ccc(NC2c3ncccc3C(=O)N2C2CCCCC2)cc1C (stereo unspecified),92*,-1,-3,-4,.,-22
C[C@H](CO)N1C[C@H](C)[C@@H](CN(C)C(=O)C2CCC2)Oc2ncc(C3=CCCC3)cc2C1=O,.,.,5,-14,8,.
O=C(NNC1=NS(=O)(=O)c2ccccc21)c1ccc([N+](=O)[O-])cc1,9,4,-4,-3,4,7
C[C@@H]1CCCCO[C@H](CN(C)S(=O)(=O)c2cn(C)cn2)[C@@H](C)CN([C@@H](C)CO)C(=O)c2cc(NC(=O)Cc3ccccc3)ccc2O1,.,.,1,-12,.,.
CCOC(=O)c1ccc(NS(=O)(=O)c2ccc(SC)cc2)cc1,-5,4,-4,-3,.,6
Cc1ccc(O)c(-c2cc3ccccc3[nH]2)c1,99*,-4,5,7,.,-14
COc1cc(CNc2ccc(N3CCN(C(C)=O)CC3)cc2)ccc1OCc1ccc(F)cc1,99*,0,.,29,1,6
COc1ccc(N2CCN(CC(O)COCCOc3ccc(Br)cc3)CC2)cc1 (stereo unspecified),97*,5,.,3,-5,3
O=[N+]([O-])c1cc(Cl)c2cccnc2c1O,-3,-1,.,46*,0,17
CCOc1ccc2nc(SCC(=O)NCc3ccc(S(N)(=O)=O)cc3)sc2c1,-10,4,-8,13,-1,14
NS(=O)(=O)c1cccc(NC(=O)CSc2ncnc3ccccc23)c1,99*,7,.,-4,6,8
Nn1c(SCC(=O)NCCC2=CCCCC2)nnc1C(F)(F)F,-1,-6,.,-22,0,28*
Cc1ccc2[nH]c3nc(NN)nnc3c2c1,36,5,-7,61*,-2,0
OC1CCCN(Cc2ccccc2)C1 (stereo unspecified),-2,0,2,-3,-1,1
O=C(C[C@@H]1CC[C@@H]2[C@H](COC[C@@H](O)CN2CCC(F)(F)F)O1)NCC1CCCCC1,.,.,11,5,.,.
C[C@@H]1CN([C@H](C)CO)C(=O)c2cccc(NC(=O)Nc3cccc4ccccc34)c2O[C@@H]1CN(C)C(=O)Nc1ccc(C(F)(F)F)cc1,.,.,0,-3,42*,.
O=C(COc1ccc(Cl)cc1)NCCCn1ccnc1,-7,13,3,47*,.,2
CCN(CC)S(=O)(=O)c1ccc(-c2nnc(SCC(=O)N3c4ccccc4CC3C)o2)cc1 (stereo unspecified),-3,-1,2,-5,.,-16
COc1ccc2nc(C)cc(N/N=C/c3ccccc3)c2c1,-1,-5,0,4,.,0
